Source: PubChem BioAssay (National Center for Advancing Translational Sciences (NCATS))
LmPK inhibitor = LmPK (Leishmania mexicana) enzyme inhibition. hit rate 0.37% among 290,000. Potency, µM (doses to about 57.5 µM), without a hit: at the highest dose activity change, negative = inhibition, usual class: inhibitors. AID 1721. purified LmPK, Kinase-Glo ATP luminescence, 1 h; note: potency is the fitted concentration of half-maximal effect; % is set by controls: 0 for no effect and ±100 for the full control effect
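Kinase-Glo luminescence read after 1 h RT reaction of 0.1 nM LmPK with 0.5 mM PEP and 0.1 mM ADP. Activity scaled between uninhibited and enzyme-free controls.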
FBPA Giardia inh = inhibitors of Giardia lamblia fructose-1,6-bisphosphate aldolase. A8B2U2. hit rate 0.71% among 290,000. purified Giardia FBPA. AID 2451. Potency, µM (top dose mostly 59.6 µM), without a hit: at the highest dose activity, negative = inhibition, most hits filed as inhibitors; note: potency is the fitted concentration of half-maximal effect; % is set by controls: 0 for no effect and ±100 for the full control effect; nearly all actives have a fitted effect of over 55% in size
Target sequence (A8B2U2 whole entry, looked up): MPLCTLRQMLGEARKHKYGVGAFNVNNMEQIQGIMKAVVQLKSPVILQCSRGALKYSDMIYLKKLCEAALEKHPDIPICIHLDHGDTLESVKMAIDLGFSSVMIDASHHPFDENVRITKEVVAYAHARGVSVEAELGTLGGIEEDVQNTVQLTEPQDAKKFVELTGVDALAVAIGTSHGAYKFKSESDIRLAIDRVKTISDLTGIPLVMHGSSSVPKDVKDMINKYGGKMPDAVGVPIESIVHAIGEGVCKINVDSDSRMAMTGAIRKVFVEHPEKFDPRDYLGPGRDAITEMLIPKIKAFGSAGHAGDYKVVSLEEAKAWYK
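Giardia FBPA (40 nM reagent) was preincubated 10 min at RT with compound (up to 57.5 uM final), then substrate plus GAPDH/TPI/NAD/arsenate coupling system with diaphorase/resazurin was added; resorufin fluorescence (525/598 nm) was read after 20 min.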
NS1 inh = influenza NS1 inhibition; Potency, µM (series often up to 46.1 µM), for inactives: at the top dose activity, positive = more growth; hit rate 0.4% among 270,000; AID 2326; calls by dose curve; note: potency is the fitted concentration of half-maximal effect; actives are rising curves; nearly all actives have a fitted effect of over 50% in size
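S. cerevisiae expressing influenza A NS1, grown in glucose, washed, then diluted 1:100 into pH 6.0 -URA galactose medium with 23 nl compound. Growth recovery read as OD600; NS1-free strain serves as control.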
Cycloheximide cs = affects cycloheximide protein synthesis inhibition readout, counter-screen; cell reporter, cycloheximide protein synthesis inhibition counterscreen; AID 2314; max response, %; hit rate 12% among 300,000; in the data active = max response mostly above about 13%, no sharp cut-off; inactive = mostly below about 14%; note: read at 38.3 µM for the half of the compounds with a filed dose; 0% is about no effect
Shiga toxin inh = Shiga toxin inhibition. Vero cells, Shiga toxin protein synthesis inhibition reporter. inhibition, % at 38.7 µM. hit rate 9.2% among 290,000. AID 2315; in the data active = inhibition mostly above about 28%, no sharp cut-off; inactive = mostly below about 43%; note: 0% is about no effect
* hit, by the source's call; i = inactive; ? = inconclusive; . = no result given; + = active, no number; [ ] = remark or other dose. Only some compounds are listed: those with a hit (about 14% of all), similar ones and a draw of the others. Unless noted, calls come from the whole dose curve; as a rule, active = well fitted curve in the direction sought with a large enough effect; inconclusive = small, poorly fitted or top-dose-only effect, or another doubt; inactive = no such curve, though single readings can be large; an effect the other way counts as inactive or inconclusive.

SMILES	LmPK inhibitor	FBPA Giardia inh	NS1 inh	Cycloheximide cs	Shiga toxin inh
CCc1ccc(C(=O)c2c(N)c(-c3nc(-c4ccc5c(c4)OCO5)cs3)c3ccccn23)cc1	.	.	.	18	39
Cc1cc(C)nc(N/N=C/c2c[nH]c3ccccc23)n1	0%	-10%	.	20*	50
COCCCNC(=O)COc1cc2c(c3oc(=O)c(C)c(C)c13)CCC(C)(C)O2	0%	-6%	1%	-3	-18
Cc1cccc(C(CC(=O)N2CCCCC2)c2ccccc2)c1O (centres undefined)	-5%	5%	-13%	-3	-9
COc1ccc(Oc2ccc(N/C=C3/CCCC3=O)cc2)cc1	-2%	-15%	17%	13	-26
C/C(=N/NC(=O)c1ccc(-c2ccccc2)cc1)c1cccc(O)c1	1%	.	27%	8	22
Cc1ccc(C2NNC(=O)C2NC(=O)c2ccccc2)cc1 (centres undefined)	0%	?	-1%	39*	33*
O=C(O)[C@@H]1[C@@H](C(=O)O)[C@@]23CCCC2=C2CC[C@@]3(C(=O)O)[C@@]3(C(=O)O)C[C@@]213	.	.	-6%	.	.
NC(=O)CC(NC(=O)Cc1ccc(Br)cc1)c1ccc(N2CCc3ccccc3C2)c([N+](=O)[O-])c1 (centres undefined)	-2%	-1%	28%	-1	-6
CCC(C)NC(=O)C1CCC(=O)N1CCc1ccccc1 (centres undefined)	1%	5%	1%	-2	-6
C=C(C)Cn1c(C)cc(C)c(S(=O)(=O)c2ccc(C)cc2)c1=O	1%	-13%	-8%	-2	-6
O=C(CCc1c[nH]c2ccccc12)NCCc1ccc2c(c1)OCCO2	2%	.	-3%	17	84*
Oc1ccccc1/C=N/Nc1ccnc(SCc2ccccc2)n1	3%	-1%	?	24*	30
Cc1c(C(=O)/C=C/N(C)C)nnn1-c1ccc(Cl)cc1Cl	-3%	4%	-33%	13	58*
Cc1c(C(=O)Nc2ccc(Nc3ccccc3)cc2)cccc1[N+](=O)[O-]	-1%	-2%	-23%	6	3
CCc1cc(C(=O)N/N=C/c2c(C)[nH]c3ccccc23)cs1	-2%	-5%	-26%	25	-64
N#Cc1ccsc1NC(=O)COC(=O)c1ccc(NC(N)=O)cc1	-14%	1%	3%	41*	92*
COC(=O)c1coc(-c2ccc(C)cc2)c1C(=O)OC	2%	11%	-45%	39*	66*
O=C(COC(=O)C1=COCCO1)Nc1ccccc1	14%	5%	.	52*	64*
C=Cc1c(C)/c2[n-]/c1=C\c1[n-]c(c(CC)c1C)/C=c1\[n-]c3c(c1C)C(=O)C(C(=O)[O-])C=3c1[n-]c(c(C)c1CCC(=O)[O-])\C=2.[Cu].[Na+].[Na+] (centres undefined)	.	14µM*	.	.	.
O=Nc1ccc(NOC(=O)c2ccc(Br)cc2)cc1	-25%	.	-18%	21	26
Cc1ccc(NC(=O)CCC(=O)NNC(=O)COc2ccc([N+](=O)[O-])cc2)c(C)c1	0%	.	7%	-3	-6
Cc1ccc(C)c(N2CCN(C(=O)c3ccc(Cn4c(=S)[nH]c5ccc(N6CCOCC6)cc5c4=O)cc3)CC2)c1	-2%	-11%	.	24	34
COc1cccc(/C=C/c2ccc3cccc(O)c3n2)c1OC	-5%	-2%	-77%	58*	127*
Cc1ccc[n+](CC(=O)c2ccc(NC(=O)c3ccccc3)cc2)c1	2%	-10%	.	1	-15
SMILES	LmPK inhibitor	FBPA Giardia inh	NS1 inh	Cycloheximide cs	Shiga toxin inh
CC(C)(C)OC(=O)N1CCC(c2c(C(=O)NC3CC3)cnn2-c2ccccc2)CC1	9%	4%	-2%	-1	-4
CC1S/C(=N/N=C2CCCCC2)NC1=O (centres undefined)	0%	0%	3%	30*	33
Cc1ccc2c(C)c(C(=O)N(Cc3ccc(N(C)C)cc3)C3CCS(=O)(=O)C3)oc2c1 (centres undefined)	0%	6%	-35%	1	5
CC1(C)OC2C(CO)OC(n3cnc4c(=O)[nH]cnc43)C2O1 (centres undefined)	.	-1%	.	.	.
CCCCSc1nsc(NC(C)=O)n1	-7%	-2%	-7%	43*	171*
Cc1cc(N2CCOCC2)nc2cc(O)ccc12	0%	1%	-6%	37*	54*
NC(=O)c1cnn(-c2cc(Oc3ccccc3)ncn2)c1N	9%	1%	-3%	47*	59
CC(NC1CCCCC1)C(=O)NN=C(c1ccccc1)c1ccccc1 (centres undefined)	5%	1%	-6%	-2	-11
Cc1cc(C(C)(C)C)ccc1OCCN1CCCC1	4%	-20%	-1%	-3	-24
Cc1cc(OCCN2CCCCCC2)ccc1[N+](=O)[O-]	-7%	-16%	-9%	2	-3
O=c1[nH]nc(Cc2ccc(-c3cccc(Cl)c3)o2)c2ccccc12	1%	-1%	-5%	-2	-1
COc1ccc(-c2ccc(OC)cc2)cc1	.	23%	.	34*	13
O=C(/C=C(\O)c1ccccc1)c1ccccc1O	.	10%	.	.	.
O=C(NNC(=S)NC(=O)c1sc2ccccc2c1Cl)c1ccc(Cl)cc1	-1%	?	-10%	14*	12
COc1cc2c(cc1OC)C1O[C@](c3ccsc3)(C2)OC2=C1C(=O)OC1(CCCCC1)C2	-12%[11.5 µM]	4%[12.9 µM]	5%	-1	i
CC(C)Oc1ccc(CCNC(=O)C2CCC(=O)N(Cc3cccc(F)c3)C2)cc1 (centres undefined)	-5%	.	8%	55*	54
Cc1ccc(C(=O)Cn2nnc(-c3cccs3)n2)cc1	0%	0%	-5%	32*	79*
CCOc1cc(/C=N/N=C2/NC(=O)C(CC(=O)O)S2)ccc1OCc1ccccc1Cl (centres undefined)	22µM*	29%	14%	-4	2
Cc1ccc(C(=O)Nc2ccccc2)cc1S(=O)(=O)N1CCN(C)CC1	4%	7%	-3%	2	3
CCCc1cc(C(=O)Nc2cccc(C(C)=O)c2)no1	11%	-5%	0%	31*	67*
O=C1c2ccccc2C(=O)C1c1ccc2ccccc2n1	14µM*	0%	-12%[9.22 µM]	34*	78*
O=C(NCCc1ccc(F)cc1)N1CCOCC1	-1%	5%	24%	18*	23
CCCCCC(=O)c1cc(CC(C(=O)OC)C(=O)OC)cc2cc(OC)c(OC)cc12	.	-3%[12.9 µM]	.	.	.
O=C(Nc1ccccc1)OCc1cc(-c2ccccc2Cl)on1	5%	-7%	-9%	39*	69*
CCN(CC)CCn1c(-c2ccccc2)nc2c(NCCOC)nc(C)nc21	.	5%	.	.	.
CCNc1ncc2nc(-c3ccc(F)cc3)c(=O)n(-c3ccc(OC)cc3)c2n1	.	-19%	.	.	.
Cc1ccc(N2C(=O)c3ccc(N)cc3C2=O)cc1C	-13%	1%	-34%	31*	119*
CC1=C/C(=N\NC(=O)c2ccccc2)CC1	-2%	4%	1%	43*	+
CCCOc1ccccc1/C=C(\C#N)C(=O)Nc1cccc(C)n1	8%	0%	-8%	14*	29*
O=C(Nc1nc2ccccc2n1CCN1CCOCC1)c1ccc(Cl)cc1	-3%	-17%	2%	12*	50*
